Measurements published in the supplement of paper PMC6992640.
± gives the standard deviation of the averaged measurements.

What was measured:
Assay in all cases: cell viability (% of vehicle); higher = less cytotoxic
HCI01 [1] = cells of a triple-negative basal-like breast cancer xenograft; settings: 1 µM; 72 h
UCD52 [2] = cells of a triple-negative basal-like breast cancer xenograft; settings: 1 µM; 72 h
WHIM2 [3] = cells of a triple-negative basal-like breast cancer xenograft; settings: 1 µM; 72 h
WHIM30 [4] = cells of a triple-negative basal-like breast cancer xenograft; settings: 1 µM; 72 h
HCI01 [5] = settings: 10 µM; 72 h
HCI03 = cells of an ER-positive luminal breast cancer xenograft; settings: 10 µM; 72 h
HCI09 = cells of a triple-negative luminal androgen receptor type breast cancer xenograft; settings: 10 µM; 72 h
HCI11 = cells of an ER-positive luminal breast cancer xenograft; settings: 10 µM; 72 h
HCI13 = cells of an ER-positive luminal breast cancer xenograft; settings: 10 µM; 72 h
HCI16 = cells of a triple-negative basal-like breast cancer xenograft; settings: 10 µM; 72 h
UCD52 [6] = settings: 10 µM; 72 h
WHIM2 [7] = settings: 10 µM; 72 h
WHIM30 [8] = settings: 10 µM; 72 h

Compound	cell viability (HCI01 [1])	cell viability (UCD52 [2])	cell viability (WHIM2 [3])	cell viability (WHIM30 [4])	cell viability (HCI01 [5])	cell viability (HCI03)	cell viability (HCI09)	cell viability (HCI11)	cell viability (HCI13)	cell viability (HCI16)	cell viability (UCD52 [6])	cell viability (WHIM2 [7])	cell viability (WHIM30 [8])
COc1cc(Nc2c(C#N)cnc3cc(OCCCN4CCN(C)CC4)c(OC)cc23)c(Cl)cc1Cl [Bosutinib (SKI-606)]	61.1	30.4	55.4	68.4	48.4 ± 2.7	48	53.7 ± 33	101	71.4 ± 48	55.8	37.1 ± 4.8	36.7 ± 13	52.1 ± 9.3
CN1CCN(CCCN2c3ccccc3Sc3ccc(C(F)(F)F)cc32)CC1.Cl.Cl [Trifluoperazine 2HCl]	95.7	82.1	102	84.9	42.8 ± 8.5	57.4	30.2 ± 8	82.1	42.2 ± 2	54.1	33.8 ± 2.4	43.3 ± 3.1	97.8 ± 6.6
CC[C@H](C)[C@H]1O[C@]2(CC[C@@H]1C)C[C@@H]1C[C@@H](C/C=C(\C)[C@@H](O[C@H]3C[C@H](OC)[C@@H](O[C@H]4C[C@H](OC)[C@@H](O)[C@H](C)O4)[C@H](C)O3)[C@@H](C)/C=C/C=C3\CO[C@@H]4[C@H](O)C(C)=C[C@@H](C(=O)O1)[C@]34O)O2 [Ivermectin]	90.6	57.6	86.6	73.3	38.3 ± 8	81.2	20 ± 3.4	81	37.6 ± 8.1	82.9	76.3 ± 3	40.5 ± 7.1	36.2 ± 3
Cl.Nc1ccn(C2OC(CO)C(O)C2O)c(=O)n1 (stereo not given) [Cytarabine hydrochloride]	71.5	114	86.3	90.1	75.2 ± 11	105	122 ± 36	147	61.5 ± 3.5	73.9	105 ± 5.7	58 ± 8.3	81.1 ± 11
CC(C)(C)Cn1c(N)nc2ccc(-c3[nH]c(C(C)(C)C)nc3-c3ccc(F)cc3)nc21.CS(=O)(=O)O.CS(=O)(=O)O	67.7	46.4	65.4	61.1	58.4 ± 4.5	54.2	36.8 ± 15	81	58.7 ± 0.99	72.3	36.7 ± 1.6	39.5 ± 3.9	64.2 ± 9.7
CC1=C(C(=O)OC(C)C)C(c2cccc([N+](=O)[O-])c2)C(C(=O)OC2CN(C(c3ccccc3)c3ccccc3)C2)=C(N)N1 (stereo not given) [Azelnidipine]	93.6	73.5	85.9	88.3	33.6 ± 1.3	59	21.5 ± 0.58	80.4	41.6 ± 5.9	62	93.5 ± 6.1	61.3 ± 19	57.7 ± 26
Cl.OC(c1cc(C(F)(F)F)nc2c(C(F)(F)F)cccc12)C1CCCCN1 (stereo not given) [Mefloquine hydrochloride]	97.5	66	103	74	31.9 ± 1.3	40.5	23.9 ± 5.5	51.4	44.6 ± 6.4	30	30.3 ± 5.2	37.7 ± 2	49 ± 2.9
CN(C(=O)CN(CCO)CC(=O)N(C)C(C)(C)Cc1ccccc1)C(C)(C)Cc1ccccc1 [Oxethazaine]	87.3	93.6	88.5	88.4	96.6 ± 4.3	55.9	69.4 ± 40	87.9	45.7 ± 12	83.1	39.3 ± 4.8	43.2 ± 9.4	96.4 ± 9.4
CC1(C)CCC(c2ccc(Cl)cc2)=C(CN2CCN(c3ccc(C(=O)NS(=O)(=O)c4ccc(NC(CCN5CCOCC5)CSc5ccccc5)c(S(=O)(=O)C(F)(F)F)c4)cc3)CC2)C1 (stereo not given) [ABT-263 (Navitoclax)]	76.2	54.1	66.8	62.2	28 ± 2	44.2	21.8 ± 3.1	47.1	33.8 ± 0.76	29.6	36.5 ± 2.4	32.1 ± 4.1	35.2 ± 7.7
Nc1ccc2cc3ccc([NH3+])cc3nc2c1.Nc1ccc2cc3ccc([NH3+])cc3nc2c1.O=S(=O)([O-])[O-] [Proflavine Hemisulfate]	91.4	139	51.3	58.8	82.6 ± 55	144	23.3 ± 3.6	41.6	–	165	54.6 ± 16	50.3 ± 13	85.2 ± 2.2
CO[C@H]1/C=C/O[C@@]2(C)Oc3c(C)c(O)c4c(O)c(c(/C=N/N5CCN(C6CCCC6)CC5)c(O)c4c3C2=O)NC(=O)/C(C)=C\C=C\[C@H](C)[C@H](O)[C@@H](C)[C@@H](O)[C@@H](C)[C@H](OC(C)=O)[C@@H]1C [Rifapentine]	93.7	88.8	104	95.8	47.7 ± 28	120	26.9 ± 5.9	104	133 ± 18	122	77.4 ± 4.6	53.9 ± 24	117.8 ± 0.39
CNC(=O)c1cc(Oc2ccc(NC(=O)Nc3ccc(Cl)c(C(F)(F)F)c3)cc2)ccn1.Cc1ccc(S(=O)(=O)O)cc1 [Sorafenib Tosylate]	90.6	74.5	81.7	65.2	22 ± 0.23	65.5	14.6 ± 7	63.9	55.5 ± 31	45.9	82.6 ± 1	32.2 ± 0.44	41.9 ± 18
